Most compounds without a hit are left out; they make up all but 19% or so of the library.
DT40 TDP1 CPT: growth inhibition of DT40 Tdp1-/-;hTDP1 cells with camptothecin (screen for TDP1 inhibitors) | chicken DT40 Tdp1-/-;hTDP1 cells + 20 nM CPT, ATP luminescence, 48 h | Potency, µM (highest dose often 46.2 µM), hits mostly inhibitors | 420,000 tested, 12% active; also: nearly all actives have a fitted effect of over 55% in size
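Cell growth measured by CellTiter-Glo luminescence after a minimum 48 h, 37 C compound exposure with 20 nM CPT in Tdp1-knockout DT40 cells stably expressing hTDP1, seeded 400/well; qHTS titration format.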
HepG2 viability: kills HepG2 cells in TGF-b inhibitor counter-screen. HepG2 CAGA-GFP viability, ATP luminescence, 18 h. AID 588856. Potency, µM (doses to about 46.1 µM), most hits filed as cytotoxic. 410,000 tested, 0.76% active
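CellTiter-Glo luminescence gave cytotoxicity after 18 hours at 37 degrees C. The cells were HepG2 CAGA-GFP in 1% FBS DMEM, stimulated with 500 pg/mL TGF-beta after compound addition. %Activity was normalised to no-cell wells (complete cell-killing) and DMSO (no toxicity), and curves were fitted and classified.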
TGFb inhibitor: blocks TGF-b signaling; HepG2 CAGA-GFP TGF-b/SMAD3 reporter, GFP fluorescence, 18 h; TGF-beta stimulated, 500 pg/mL final; Potency, µM (titrated, usually from 46.1 µM), actives largely listed as inhibitors; 410,000 tested, 1.2% active; AID 588855; also: nearly all actives have a fitted effect of over 65% in size
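TGF-beta reporter screen: HEPG2 CAGA-GFP, 1% FBS, 500 pg/mL TGF-beta final, 18 h; per-cell GFP summed per well; curves fitted and categorized by class.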
TDP1 inh: TDP1 (human) enzyme inhibition | Potency, µM (top dose mostly 130 µM), most hits filed as inhibitors | recombinant TDP1, AlphaScreen DNA substrate cleavage | 350,000 tested, 0.28% active | AID 485290; also: nearly all actives have a fitted effect of over 40% in size
Target sequence (Q9NUW8 whole entry, looked up): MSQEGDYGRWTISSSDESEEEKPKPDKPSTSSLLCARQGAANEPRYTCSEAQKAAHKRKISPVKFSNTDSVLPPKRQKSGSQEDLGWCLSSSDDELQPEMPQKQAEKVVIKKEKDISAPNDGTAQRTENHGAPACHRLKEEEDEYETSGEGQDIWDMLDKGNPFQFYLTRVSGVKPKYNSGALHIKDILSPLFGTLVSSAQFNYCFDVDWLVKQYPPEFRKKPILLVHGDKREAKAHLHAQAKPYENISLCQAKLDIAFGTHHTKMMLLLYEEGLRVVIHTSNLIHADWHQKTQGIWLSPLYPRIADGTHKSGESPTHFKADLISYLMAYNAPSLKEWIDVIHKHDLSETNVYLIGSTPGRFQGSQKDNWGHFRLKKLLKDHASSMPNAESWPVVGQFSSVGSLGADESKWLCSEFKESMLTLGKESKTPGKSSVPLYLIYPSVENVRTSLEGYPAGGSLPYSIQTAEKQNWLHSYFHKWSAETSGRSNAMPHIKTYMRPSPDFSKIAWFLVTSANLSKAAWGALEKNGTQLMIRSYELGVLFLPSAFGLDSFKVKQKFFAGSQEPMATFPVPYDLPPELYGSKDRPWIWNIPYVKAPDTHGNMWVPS
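AlphaScreen read-out: signal falls as enzyme removes the 3' tyrosine-FITC from a 5'-biotinylated DNA oligo (15 nM, 5 min, RT). Enzyme was E. coli-made recombinant Tdp1 at 1 nM, exposed to compound for 15 min beforehand; beads 10 ug/ml, 10 min.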
IL1B secr inh: inflammasome signaling inhibition, IL-1 beta readout; THP-1 LPS/ATP IL-1B secretion, AlphaLISA, 16 h; hits give low values; activity change, % at 57.5 µM; 360,000 tested, 4.7% active; in the data active = activity change below about -50%; inconclusive = mostly about -30% to -49%
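Secreted IL-1B measured by AlphaLISA bead assay after 16 h compound exposure of THP-1 cells; compounds (final up to 57.5 uM) added 1 h before LPS (250 ng/mL) and ATP (1.25 mM) stimulation; lower signal means less secretion.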
TDP1 cell noCPT: qHTS for Inhibitors of human tyrosyl-DNA phosphodiesterase 1 (TDP1): qHTS in cells in absence of CPT. DT40 Tdp1-/- hTDP1 cells, no CPT, ATP luminescence, 48 h. Potency, µM (titrated, usually from 46.2 µM), most hits filed as inhibitors. 420,000 tested, 15% active. AID 686978, 2013; also: nearly all actives have a fitted effect of over 55% in size
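Growth kinetics read by CellTiter-Glo luminescence after ≥48 hr at 37 °C. Cells: DT40 Tdp1-/- stably carrying human TDP1, 400 per well, compound exposure in the absence of CPT (DMSO vehicle).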
Of the large screens only hits and unclear results are named; the others gave an inactive call. Unless noted, calls follow the shape of the dose curve; as a rule, active = well fitted curve in the direction sought with a large enough effect; inconclusive = small, poorly fitted or top-dose-only effect, or another doubt; inactive = no such curve, though single readings can be large; an effect the other way counts as inactive or inconclusive.

CCN(CC)S(=O)(=O)c1ccc(NCC2COc3ccccc3O2)c([N+](=O)[O-])c1 (centres undefined)	DT40 TDP1 CPT 16µM, TGFb inhibitor inconclusive, TDP1 cell noCPT 23µM
COc1ccc(CNCC(O)(c2ccccc2)c2ccc(F)cc2)cc1 (centres undefined)	DT40 TDP1 CPT 21µM, TGFb inhibitor inconclusive, IL1B secr inh -89, TDP1 cell noCPT 15µM (no result: TDP1 inh)
CC1(C)Cc2c(sc3nnn(Cc4ccc(Cl)cc4)c(=O)c23)CO1	DT40 TDP1 CPT inconclusive, TDP1 cell noCPT 13µM
Cc1ccn2c(=O)cc(CSc3nnc(C)s3)nc2c1	none (no result: IL1B secr inh)
COC(=O)[C@]1(Cc2ccccc2)N[C@H](CN(C)C(=O)COc2ccccc2)[C@@H]2C(=O)N(Cc3ccccc3)C(=O)[C@@H]21	DT40 TDP1 CPT 21µM, TGFb inhibitor inconclusive, TDP1 cell noCPT inconclusive
C[C@H](c1ccccc1)N1C[C@H](COCc2ccccc2)Oc2cc(N3CCC[C@H]3CO)ccc2S1(=O)=O	DT40 TDP1 CPT inconclusive, TDP1 cell noCPT inconclusive (no result: HepG2 viability, TGFb inhibitor, TDP1 inh)
C=CCOC(=O)C1=C(C)NC(SCC(=O)N(CC)CC)=C(C#N)C1c1ccco1 (centres undefined)	TDP1 cell noCPT inconclusive
Cc1ccc2ccc(C(Nc3ccccc3)c3ccc(F)cc3)c(O)c2n1 (centres undefined)	DT40 TDP1 CPT 9.2µM, TDP1 cell noCPT 5.8µM (no result: HepG2 viability, TGFb inhibitor, TDP1 inh)
COC(=O)c1c(OCc2cccnc2)cc(=O)n2c1CCN(C(=O)c1c3c(nn1C)CCCC3)CC2	none (no result: HepG2 viability, TGFb inhibitor, TDP1 inh, IL1B secr inh)
COc1ccc(C(=O)NC(=O)CSc2nc3nc(C)cc(C)n3n2)cc1	none
N=c1c(C(=O)NCCN2CCOCC2)cc2c(=O)n3ccccc3nc2n1CCCN1CCOCC1	none
CCOC(=O)CNC=C(C(=O)OCC)C(=O)OCC	none
Cc1ccc(N(C(=O)Cc2cccs2)C(C(=O)NC2CCCC2)c2ccncc2)cc1 (centres undefined)	DT40 TDP1 CPT inconclusive
O=C1/C(=C/c2ccncc2)CCc2ccccc21	DT40 TDP1 CPT inconclusive, TGFb inhibitor inconclusive, IL1B secr inh -102, TDP1 cell noCPT 23µM
O=C(CN1C(=O)CSc2ccc(S(=O)(=O)N3CCCC3)cc21)NCc1ccc(Cl)cc1	DT40 TDP1 CPT inconclusive, TDP1 cell noCPT inconclusive (no result: IL1B secr inh)
CCOC(=O)Cn1nnc2c(sc3nc4c(c(-c5ccc(Cl)cc5)c32)CCC4)c1=O	DT40 TDP1 CPT inconclusive, TDP1 cell noCPT 16µM
Cc1ccc2ccc(C(Nc3ccccc3)c3ccc(C(C)C)cc3)c(O)c2n1 (centres undefined)	DT40 TDP1 CPT 14.6µM, TDP1 cell noCPT 11.6µM (no result: HepG2 viability, TGFb inhibitor, TDP1 inh)
Cc1ccc(S(=O)(=O)OCC2CN3C(CCC(C)C3c3ccc(Br)cc3)C(=O)O2)cc1 (centres undefined)	none (no result: DT40 TDP1 CPT, HepG2 viability, TGFb inhibitor, IL1B secr inh, TDP1 cell noCPT)
COc1ccccc1CNC(=O)CN1C(=O)NC(Cc2ccccc2)(c2ccccc2)C1=O (centres undefined)	IL1B secr inh inconclusive
COc1ccc(Cl)cc1C(=O)C1CCCN(Cc2cnc(N3CCOCC3)s2)C1 (centres undefined)	DT40 TDP1 CPT inconclusive, TDP1 cell noCPT 29µM
COc1ccc(S(=O)(=O)NC2CC2)cc1Cl	none (no result: TDP1 inh)
COc1ccc(C(C(=O)Nc2ccc(F)cc2)N(C(=O)Cn2nnc3ccccc32)C2CC2)cc1 (centres undefined)	TGFb inhibitor inconclusive, IL1B secr inh -72, TDP1 cell noCPT inconclusive
Cc1ccc(CNC(=O)CN(C)S(=O)(=O)c2ccc3c(c2)c(=O)n(C)c(=O)n3C)cc1	none (no result: IL1B secr inh)
Cc1ccc(SCCNC(=O)CN(c2cccc(C)c2C)S(C)(=O)=O)cc1	DT40 TDP1 CPT inconclusive, TDP1 cell noCPT inconclusive (no result: TDP1 inh, IL1B secr inh)
CC12CCC(=O)N1C(C(=O)N1CCN(c3ccc(C(F)(F)F)cc3[N+](=O)[O-])CC1)CS2 (centres undefined)	DT40 TDP1 CPT 20.6µM, TDP1 cell noCPT 25.9µM
Cc1noc(C)c1S(=O)(=O)N(CC(=O)N1CCCC1)c1ccc(C(C)C)cc1	DT40 TDP1 CPT inconclusive, TDP1 cell noCPT inconclusive
COc1ccc(CN2CCC3(CCC(CNC(=O)c4ccco4)O3)CC2)c(OC)c1C (centres undefined)	none (no result: HepG2 viability, TGFb inhibitor, TDP1 inh, IL1B secr inh)
NS(=O)(=O)c1ccc(CCNC(=O)c2ccc3nc(CCc4ccccc4)oc3c2)cc1	DT40 TDP1 CPT inconclusive (no result: IL1B secr inh)
N#Cc1c2ccc([N+](=O)[O-])cc2[n+]([O-])n1-c1ccccc1	none (no result: DT40 TDP1 CPT, HepG2 viability, TGFb inhibitor, IL1B secr inh, TDP1 cell noCPT)
CCCN(CCC)C(=O)COc1cc(=O)n(CC)c2ccccc12	DT40 TDP1 CPT inconclusive, TDP1 cell noCPT inconclusive
Cc1noc(C)c1CSCC(=O)Nc1nc2c(F)cc(F)cc2s1	DT40 TDP1 CPT inconclusive, TDP1 cell noCPT 23µM
